# TDP1 cell CPT – DT40-hTDP1 cell growth loss with CPT; chicken DT40 Tdp1-/-;hTDP1 cells + 20 nM CPT, ATP luminescence, 48 h; Potency, µM (series often up to 46.2 µM), for the others: at the highest dose activity change, negative = growth inhibition, usual class: inhibitors; hit rate 12% among 420,000; AID 686979; also: potency is read from the fitted curve at half-maximal effect; nearly all actives have a fitted effect of over 55% in size
#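 Chicken DT40 Tdp1-/- cells complemented with human TDP1, 400 cells/well, exposed to compounds plus 20 nM camptothecin for at least 48 h at 37 C; viability read as ATP content by CellTiter-Glo luminescence.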
# HT1080NT lethal – kills 2HG-producing HT-1080-NT fibrosarcoma cells; HT-1080-NT fibrosarcoma viability, CellTiter-Glo ATP luminescence, 48 h; Potency, µM (series often up to 46.1 µM), inactives show at the top dose activity, negative = less viability, most hits filed as cytotoxic; hit rate 1.6% among 360,000;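 also: NT is the 2HG producing partner of a matched IDH1 knockdown line; potency is read from the fitted curve at half-maximal effect; 0% = DMSO-treated cells and -100% = media-only wells without cells; nearly all actives have a fitted effect of over 55% in size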
#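 Luminescent CellTiter-Glo readout after 48 hours of compound exposure at 37 degrees C defined viability of HT-1080-NT cells. Activity was normalized to DMSO wells and cell-free media wells; concentration-response curves were fitted and assigned curve classes.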
# HT1080 IDH1KD tx – HT-1080 IDH1 knockdown cell toxicity (counter line); HT-1080 IDH1 knockdown viability, ATP luminescence, 48 h; hit rate 2% among 360,000; AID 686971; Potency, µM (highest dose often 46.1 µM), inactives show top-dose activity, negative = toxicity, most hits filed as cytotoxic;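 also: potency is read from the fitted curve at half-maximal effect; 0% = DMSO wells and -100% = cell-free medium wells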
#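 Luminescent ATP read-out (CellTiter-Glo, 10 min at room temperature) after 48 h compound exposure at 37 °C gave viability of IDH1-knockdown HT-1080 cells. Activity was normalised to DMSO and cell-free wells, then fitted as concentration-response curves.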
# IL-1B inflam inh – inhibitors of inflammasome signaling (IL-1 beta secretion); THP-1 LPS/ATP IL-1B secretion, AlphaLISA, 16 h; active compounds read low; activity change, % at 57.5 µM; hit rate 4.7% among 360,000; in the data active = activity change below about -50%; inconclusive = mostly about -30% to -49%
#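 THP-1 cells pretreated 1 hr with compounds (up to 57.5 uM final), then stimulated with LPS (250 ng/mL final) plus ATP (1.25 mM final); secreted IL-1B measured by AlphaLISA after 16 hr, decreased signal indicating inhibition.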
# TDP1 cell noCPT – qHTS for Inhibitors of human tyrosyl-DNA phosphodiesterase 1 (TDP1): qHTS in cells in absence of CPT. Potency, µM (doses to about 46.2 µM), for the others: at the top dose activity change, negative = growth inhibition, hits mostly inhibitors. hit rate 15% among 420,000. DT40 Tdp1-/- hTDP1 cells, no CPT, ATP luminescence, 48 h. AID 686978, 2013; also: potency is read from the fitted curve at half-maximal effect; nearly all actives have a fitted effect of over 55% in size
#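 Readout: luminescence from CellTiter-Glo after 30 min in the dark at RT. Cells: DT40 Tdp1-/- with stable hTDP1, 400/well. Exposure: compounds alone, ≥48 hr, 37 °C.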
# Starred values were filed as active, the others as inactive; ? = inconclusive; / = not tested or not shown; [ ] = another dose, or the depositor's remark. An excerpt weighted towards active compounds, which were near 19% of everything screened. Unless noted, calls follow the shape of the dose curve; as a rule, active = well fitted curve in the direction sought with a large enough effect; inconclusive = small, poorly fitted or top-dose-only effect, or another doubt; inactive = no such curve, though single readings can be large; an effect the other way counts as inactive or inconclusive. Unless noted, % is scaled to controls: 0 for no effect and ±100 for the full control effect.
SMILES,TDP1 cell CPT,HT1080NT lethal,HT1080 IDH1KD tx,IL-1B inflam inh,TDP1 cell noCPT
O=C(CN1CCN(C(=O)CNC(=O)c2ccc(N3CCCC3=O)cc2)CC1)Nc1ccccc1Cl,-2%,0%,-3%,-4,-6%
OCCN1CCN(CC/C=C2/c3ccccc3Sc3ccc(C(F)(F)F)cc32)CC1,21µM*,21µM*,21µM*,?,9.4µM*
C1=C(CCNc2ncnc3c2[nH]c2ccccc23)CCCC1,0.73µM*,26µM*,26µM*,-84*,0.41µM*
Cc1cccc(NC(=O)CN2C(=O)COc3ccc(S(=O)(=O)N4CCC(C)CC4)cc32)c1C,-29%,/,/,/,?
CCOc1ccc(/C=N/NC(=O)c2[nH]c3ccc(C)cc3c2C)cc1,-10%,-7%,-12%,-24,-27%
Cn1nc(C(F)(F)F)c(-c2ccc(Br)cc2)c1NC(=O)c1cccnc1,?,-28%,?,3,13µM*
CC1=C(C(=O)OC(C)C)C(c2ccc3c(c2)OCO3)NC(=O)N1 (stereo not given),-14%,5%,2%,1,-1%
COC(=O)N1C(=O)[C@](c2ccccc2)(C2CCCCC2)N1C(=O)OC,?,-17%,-13%,-75*,-29%
Cc1ccc(NC(=O)CN(c2ccc(Cl)cc2)S(=O)(=O)c2cc([N+](=O)[O-])ccc2Cl)cc1,?,-18%,-20%,-99*,23µM*
O=C(CN1CCN(c2ccc(Cl)cc2)CC1)NCc1ccccc1,?,-1%,-14%,-61*,?
Cc1cccc(NS(=O)(=O)c2ccc(C)c(C(=O)NCc3ccccn3)c2)c1,-23%,-9%,0%,0,?
N=c1ccn(O)cc1CCc1ccccc1,11%,17%,6%,-25,-17%
COc1cccc(OC)c1/C(O)=C(\C#N)c1nc2ccccc2[nH]1,?,18µM*,-25%,27,13µM*
O=c1oc(-c2cccs2)nc2sc3c(c12)CCCC3,-22%,-1%,0%,33,-11%
Cc1ccccc1NS(=O)(=O)c1ccc(C(=O)N2CCCC(C(F)(F)F)C2)cc1 (stereo not given),?,-2%,-8%,-2,12µM*
CCCCNC(=O)C1(C)CCN1C(=O)c1ccc2c(c1)C(C)(C)CCC2(C)C (stereo not given),21µM*,19%,-4%,47,13µM*
CNC(=O)c1c(NC(=O)Cc2coc3ccc(C)cc23)sc2c1CCCC2,?,/,/,/,18µM*
Cc1ccc(S(=O)(=O)/N=C(/Nc2nc(C)cs2)c2ccccc2)cc1,1%,-3%,-1%,-3,-4%
CCN(CC)c1nc2c(-c3cccc(Br)c3)nnn2c2ccccc12,-2%,/,/,/,-22%
Cc1ccc(CNC(=O)C2CCCCN2S(=O)(=O)c2ccccc2)cc1 (stereo not given),-43%,-3%,-1%,-3,?
COC(=O)C1=C(C)N(Cc2ccccc2)C(=NCc2ccccc2)N[C@H]1c1cccc(C(F)(F)F)c1,5.8µM*,?,?,?,5.8µM*
COc1ccc2c(c1)C(=O)/C(=C/C=C/c1ccccc1)CC2,-24%,-1%,-5%,0,-8%
CCOC(=O)c1cn(-c2c(Cl)cccc2Cl)c2cc(Cl)c([N+](=O)[O-])cc2c1=O,?,?,?,-54*,16µM*
N=c1sccn1CC(=O)Nc1ccccc1Cc1ccccc1,?,-5%,7%,-51*,?
C[C@H](CO)N1C[C@H](C)[C@H](CN(C)Cc2ccncc2)Oc2ccc(NC(=O)Nc3ccc(C(F)(F)F)cc3)cc2CC1=O,3.3µM*,?,?,-10,4.6µM*
SMILES,TDP1 cell CPT,HT1080NT lethal,HT1080 IDH1KD tx,IL-1B inflam inh,TDP1 cell noCPT
O=C(N/N=C/c1ccc(O)cc1)c1[nH]c2ccc(Br)cc2c1-c1ccccc1,3.7µM*,4.6µM*,4.1µM*,122,2.9µM*
Cc1cccc(NC(=O)c2cccnc2Oc2ccccc2)c1C(=O)O,9%,-2%,5%,7,-5%
COC(=O)Cn1cc(C(=O)c2ccco2)c2ccccc21,-14%,-1%,-9%,6,-3%
COc1cc(NC2=CC(=O)CC(C)(C)C2)cc(OC)c1,?,5%,8%[9.24 µM],15,-7%
COc1ccc(N2CCN(C(=O)NCc3cccc(OC)c3)CC2)cc1,?,12%,5%,1,-20%
COc1cccc(C(C(=O)NC2CCCC2)N2CCN(c3cc(C)nc4ccccc34)CC2)c1OC (stereo not given),23µM*,-11%,-4%,-20,21µM*
O=C(Cn1nc(Cl)nc1Cl)c1ccc2c(c1)OCCO2,5.2µM*,-10%,0%,?,13µM*
CCN(CC)C(=O)[C@H]1C[C@H](CC(=O)NCC23CC4CC(CC(C4)C2)C3)C(=O)N2CCc3c([nH]c4ccc(Cl)cc34)[C@]12C,16µM*,-1%,1%,-69*,18µM*
CC1CCCCC12NC(=O)N(CC(=O)Nc1cccc(S(=O)(=O)N3CCCCC3)c1)C2=O (stereo not given),-21%,-1%,-2%,6,-23%
CCOc1ccc(CCNC(=O)c2ccc3nc(N4CCC(C)CC4)sc3c2)cc1OCC,6.5µM*,/,/,/,5.2µM*
O=C1CCN(Cc2ccccc2)C=C1c1ccc(Cl)cc1,23µM*,-3%,-4%,-6,?
O=C(CN(Cc1ccco1)C(=O)c1cccc(F)c1)Nc1ccccc1C(F)(F)F,-17%,0%,-3%,-21,-24%
O=C(Nc1ccccc1)O/N=C/c1ccc(F)cc1,5%,22%,10%,-24,-21%
Cc1ccc(S(=O)(=O)N2CCOCC2)cc1C(=O)Nc1ccc(-c2cn3ccsc3n2)cc1,11µM*,-13%,0%,14,11µM*
CC(C)N1CCN(Cc2cccc(-n3cccn3)c2)CC1CCO (stereo not given),-10%,8%,0%,2,-9%
CCOc1ncccc1C(=O)Nc1cc2c(cc1Br)OCCO2,21µM*,-23%,?,19,12µM*
Cc1ccc2nc(/C(C#N)=C\c3cc(C)n(-c4cccc([N+](=O)[O-])c4)c3C)[nH]c2c1,8.2µM*,-3%[9.24 µM],?,?,9.2µM*
Cc1cc(=O)n2nc(N3CCCC(C(=O)NCc4cccc(Br)c4)C3)sc2n1 (stereo not given),-18%,-1%,4%,-13,6%
O=C(NCc1ccccc1Cl)c1ccc(CS(=O)(=O)c2ccc(Br)cc2)o1,23µM*,/,/,/,13µM*
CCOc1ccc(NC(=S)N2CCN(CCN3C(=O)c4cccc5cccc(c45)C3=O)CC2)cc1,?,24%,11%,11,26µM*
O=C(Nc1ccncc1)c1c(Cl)cccc1Cl,9.2µM*,?,-3%,-61*,?
COc1ccc2[nH]cc(CCNc3ccnc(-c4cccc(NS(C)(=O)=O)c4)n3)c2c1,?,/,/,/,10µM*

# Source: PubChem BioAssay (National Center for Advancing Translational Sciences (NCATS))
